The text below walks through data of PubChem BioAssay (EPA / NIEHS).

For test [1], the target named is Cellular tumor antigen p53 (Homo sapiens) (UniProt P04637). In words: TOX21_p53_BLA_p2_ratio: Tox21 HCT-116 p53 Agonism Beta-lactamase Assay, Ratio, Phase 2 (AID 2283592). The method, boiled down: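 DMSO-normalized, positive-direction endpoint derived from the 460 nm/530 nm FRET ratio in HCT116 p53 beta-lactamase reporter cells exposed 16 h at 37C and loaded with CCF4-AM for 2 h.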

Test [2] in a line: TOX21_p53_BLA_p3_viability: Viability Assessment in the Tox21 HCT-116 p53 Agonism Beta-lactamase Assay, Phase 3 (AID 2283593).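 Also: cells exposed to compound for 16 h before reading.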 The method in brief:
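HCT116 cells, 4000/well, dosed 5 h after plating by pin transfer (217-fold dilution from DMSO stock) and incubated 16 h at 37C, 5% CO2. Viability read as ATP luminescence with CellTiter-Glo after 30 min at room temperature.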

For test [3], the target named is Cellular tumor antigen p53 (Homo sapiens) (UniProt P04637). In words: TOX21_p53_BLA_p3_ratio: Tox21 HCT-116 p53 Agonism Beta-lactamase Assay, Ratio, Phase 3 (AID 2283596). The method, boiled down:
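Cells were seeded at 4000/well, rested 5 h at 37C, then dosed with DMSO compound solutions (217-fold dilution) for 16 h. CCF4-AM substrate was loaded for 2 h at room temperature, and the 460/530 nm emission ratio was fitted for gain of signal versus DMSO.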

Test [4] in a line: TOX21_p53_BLA_p4_viability: Viability Assessment in the Tox21 HCT-116 p53 Agonism Beta-lactamase Assay, Phase 4 (AID 2283597).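 Also: hits lower the luminescence signal meaning cytotoxicity.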 The method in brief:
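In this multiplexed secondary endpoint, HCT116 cells (4000 per well, compound at 5 h, 16 h treatment) received CellTiter-Glo after the beta-lactamase read. Luminescence after 30 min RT reflects ATP, and falling signal marks cytotoxicity.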

In test [5] the target is Cellular tumor antigen p53 (Homo sapiens) (UniProt P04637). In words: TOX21_p53_BLA_p5_ratio: Tox21 HCT-116 p53 Agonism Beta-lactamase Assay, Ratio, Phase 5 (AID 2283599). The method in brief:
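HCT-116 p53-bla cells (4000/well) plated 5 h, dosed with compound (217-fold DMSO dilution) for 16 h at 37 C; CCF4-AM substrate 2 h at room temperature. Activity is the 460/530 nm emission ratio (405 nm excitation), fitted in gain-of-signal direction versus DMSO.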

Test [6] can be described thus: TOX21_p53_BLA_p5_viability: Viability Assessment in the Tox21 HCT-116 p53 Agonism Beta-lactamase Assay, Phase 5 (AID 2283600). The method, boiled down:
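Here cell health was gauged by ATP levels in wells holding 4000 cells, each treated 16 h with DMSO-delivered compounds at 217-fold dilution; reduced luminescence marked toxicity.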

For test [7], the target named is Cellular tumor antigen p53 (Homo sapiens) (UniProt P04637). Kind of test: TOX21_p53_BLA_p4_ratio: Tox21 HCT-116 p53 Agonism Beta-lactamase Assay, Ratio, Phase 4 (AID 2283601). The method, boiled down: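 HCT-116 p53 beta-lactamase reporter cells (4000/well) preincubated 5 h, then compound (217-fold dilution of DMSO stock) for 16 h at 37C. CCF4-AM substrate added 2 h at room temperature; 460/530 nm emission ratio fitted upward versus DMSO.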

Results filed as inconclusive are left out. Calls of active or inactive are those of the source. The calls were made as follows: active = hit-call score of the fitted dose curve at least 0.9, where 1 is the maximum; inconclusive = response in the unintended direction; inactive = score below 0.9.

Cellular tumor antigen p53 (Homo sapiens), sequence (P04637 whole entry, looked up): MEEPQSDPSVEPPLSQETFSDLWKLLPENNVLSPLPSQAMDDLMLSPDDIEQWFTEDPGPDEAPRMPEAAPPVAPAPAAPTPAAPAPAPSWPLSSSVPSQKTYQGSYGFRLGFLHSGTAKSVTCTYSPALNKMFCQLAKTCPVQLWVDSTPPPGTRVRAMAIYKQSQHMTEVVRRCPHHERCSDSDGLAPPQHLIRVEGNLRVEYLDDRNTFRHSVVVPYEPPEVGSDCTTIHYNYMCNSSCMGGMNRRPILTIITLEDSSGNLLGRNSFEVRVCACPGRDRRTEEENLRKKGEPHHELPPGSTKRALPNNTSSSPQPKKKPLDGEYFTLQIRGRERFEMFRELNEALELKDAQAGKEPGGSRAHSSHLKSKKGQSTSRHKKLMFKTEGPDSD

The term AC50 denotes the concentration at which the activity in the assay is half-maximal. For `CCN(CC)CCNc1ccc(CO)c2sc3ccccc3c(=O)c12`, the half-maximal activity concentration (AC50) in test [1] is 16.2 µM (active); in test [3], 23.2 µM (active); in test [4] it was 33.2 µM (active); in test [5], 20.5 µM (active); in test [7] it was 14.3 µM (active). Further, the result in test [2] and in test [6] was inactive.
Regarding `COc1ccc(C(=O)c2ccc(C)cc2)c(O)c1`, the result in test [1], in test [2], in test [3], in test [4], in test [5] and in test [6] was inactive. Moreover, in test [7], the result was inactive.
Consider `CCn1cc(C(=O)O)c(=O)c2cc(F)c(N3CCN(C)CC3)cc21`, for which the result in test [1], in test [2], in test [3], in test [4], in test [5] and in test [6] was inactive. Moreover, the result in test [7] was inactive.
For `c1ccc2sc(SN3CCOCC3)nc2c1`, the outcome in test [1], in test [2], in test [3], in test [4], in test [5] and in test [6] was inactive. In test [7], the outcome was inactive.
For the compound `C[C@@H]1O[C@@H]1P(=O)(O)O`, the outcome in test [1], in test [2], in test [3], in test [4], in test [5] and in test [6] was inactive. Further, the result in test [7] was inactive.
As for `CCCC(=O)N1CCCN(c2nc(N)c3cc(OC)c(OC)cc3n2)CC1`, the outcome in test [1], in test [2], in test [3], in test [4], in test [5] and in test [6] was inactive. Besides, in test [7], the result was inactive.
